High-throughput results deposited in PubChem BioAssay by National Center for Advancing Translational Sciences (NCATS).
Giardia FBPA inh = blocks Giardia fructose-bisphosphate aldolase activity. A8B2U2. purified Giardia FBPA. Potency, µM (titrated, usually from 59.6 µM), inactives show at the highest dose activity, negative = inhibition, actives largely listed as inhibitors. 0.71% of 290,000 active. AID 2451; note: potency is the fitted concentration of half-maximal effect; nearly all actives have a fitted effect of over 55% in size
Target sequence (A8B2U2 whole entry, looked up): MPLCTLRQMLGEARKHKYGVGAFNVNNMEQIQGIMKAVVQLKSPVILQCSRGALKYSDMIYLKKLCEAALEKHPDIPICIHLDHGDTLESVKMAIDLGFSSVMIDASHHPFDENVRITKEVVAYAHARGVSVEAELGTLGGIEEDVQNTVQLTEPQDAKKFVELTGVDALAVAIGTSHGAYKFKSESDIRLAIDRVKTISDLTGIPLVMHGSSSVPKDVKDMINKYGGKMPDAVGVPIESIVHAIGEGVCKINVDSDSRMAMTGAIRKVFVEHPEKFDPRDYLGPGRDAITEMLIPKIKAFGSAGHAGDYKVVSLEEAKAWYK
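Giardia FBPA (40 nM reagent) was preincubated 10 min at RT with compound (up to 57.5 uM final), then substrate plus GAPDH/TPI/NAD/arsenate coupling system with diaphorase/resazurin was added; resorufin fluorescence (525/598 nm) was read after 20 min.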
HCMV antiviral = human cytomegalovirus inhibition; HFF cells, HCMV-luciferase reporter, 72 h; active compounds read low; 4.5% of 410,000 active; AID 1259415; activity change, negative = inhibition, % at 57.5 µM; in the data active = activity change below about -60%; inconclusive = no clear call, values can overlap the other calls; inactive = above about -39%
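Luciferase read-out from HCMV-luciferase-infected HFFs (MOI 1 PFU/cell) 72 h post infection at 37C; compounds added after 16 h cell attachment; activity normalized between buffer-only basal and Salinomycin (10uM) inhibitor controls.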
Pf growth 96h = P. falciparum growth inhibition at 96 hours. Potency, µM (titrated, usually from 28.7 µM), for the others: top-dose activity change, negative = inhibition, usual class: inhibitors. 6.9% of 320,000 active. P. falciparum luciferase reporter growth, 96 h; note: potency is the fitted concentration of half-maximal effect
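Luminescence readout: decreased luciferase signal marks inhibited growth of reporter-expressing P. falciparum in infected red cells (2% hematocrit, 0.05% parasitemia final), exposed to compound two generations (96 h, 37 C, 5% CO2).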
Sm TGR block = inhibitors of Schistosoma mansoni thioredoxin glutathione reductase | Q962Y6 | purified TGR, DTNB reduction, TNB absorbance 405 nm | Potency, µM (titrated, usually from 114 µM), inactives show at the highest dose activity change, negative = inhibition, usual class: inhibitors | 3% of 360,000 active | AID 485364; note: potency is the fitted concentration of half-maximal effect; nearly all actives have a fitted effect of over 60% in size
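TGR 20 nM + NADPH 100 uM (dispensed conc.), cpd preinc 15 min RT; start with NADPH (500 uM addition) then DTNB (15 mM addition). Kinetic TNB absorbance, 405 nm filter. Four-parameter Hill fit across titration.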
Pf growth 48h = P. falciparum growth inhibition at 48 hours (one generation); P. falciparum luciferase growth in erythrocytes, 48 h; Potency, µM (doses to about 28.7 µM), without a hit: at the top dose activity change, negative = inhibition, hits mostly inhibitors; 5.9% of 310,000 active; note: potency is the fitted concentration of half-maximal effect
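Luminescence readout; reporter = integrated firefly luciferase in P. falciparum. RBC culture at 2% hematocrit, 0.1% parasitemia final, 37 C/5% CO2; decreased signal taken as growth inhibition.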
Active calls of the source: *; ? = inconclusive; nt = no result given; [ ] = remark or other dose. Rows were chosen to be rich in hits. Some 14% of all compounds tested hit in one or more screens of this group. Unless noted, calls come from the whole dose curve; as a rule, active = well fitted curve in the direction sought with a large enough effect; inconclusive = small, poorly fitted or top-dose-only effect, or another doubt; inactive = no such curve, though single readings can be large; an effect the other way counts as inactive or inconclusive. % is set by controls: 0 for no effect and ±100 for the full control effect.

SMILES	Giardia FBPA inh	HCMV antiviral	Pf growth 96h	Sm TGR block	Pf growth 48h
O=C(N/N=C/C(Cl)=C/c1ccccc1)c1ccco1	-1%	5	?	-12%	5.2µM*
O=C(Nc1ccccc1Br)c1cc(S(=O)(=O)NC2CCCCC2)ccc1F	nt	17	nt	2%	nt
O=C(Cn1c(=O)cnc2ccccc21)NC1CCC(O)CC1 (centres undefined)	nt	-30	10%	-3%	5%
COc1cccc(OC)c1C(=O)NCC12CC3CC(C1)CC(CNC(=O)c1c(OC)cccc1OC)(C3)C2	2%	53	3.3µM*	8%	34%
CC(c1ccccc1)C1CC(=O)N(Cc2ccco2)C1=O (centres undefined)	-2%	7	-18%	7.1µM*	?
N#Cc1ccc(C(=O)Nc2ccccc2-c2nc3ccccc3s2)c(F)c1	nt	-15	nt	-11%	nt
COc1ccc(NC(=O)c2ccc(-n3cccn3)c([N+](=O)[O-])c2)cc1	-16%	-13	-4%	40µM*	-4%
COc1ccc(CNC(=O)COC(=O)CCn2c(C)csc2=O)cc1OC	nt	-6	8%	-24%	?
COCCNC(=S)N/N=C(\C)c1ccccc1F	?	-37	9.3µM*	?	?
IC(I)I	nt	nt	-10%	nt	-8%
O=C(/C=C/c1ccc(Cl)cc1)c1ccc([N+](=O)[O-])o1	nt	-78*	40%	?	?
COc1cc2c(=O)n(Cc3ccccc3Cl)c(=O)n(CC(=O)Nc3ccccc3)c2cc1OC	nt	-21	nt	-1%	nt
NC(CC(=O)NC(c1ccccc1)(c1ccccc1)c1ccccc1)C(=O)O (centres undefined)	-7%	-69*	8%	0%	13%
COc1ccc([C@H]2C[C@@H](O)[C@H](n3cc(-c4ccc(F)cc4)nn3)CN2C(=O)C2CCCCC2)cc1	nt	0	nt	nt	nt
O=C(NC1CCN(CC(=O)N(c2ccccc2)c2ccccc2)CC1)c1ccc([N+](=O)[O-])cc1	0%	13	8%	4%	39%
COc1cc(C=O)c([N+](=O)[O-])cc1OC	5µM*	nt	nt	nt	nt
NS(=O)(=O)c1cccc(NC(=O)Nc2ccc(Cl)cc2)c1	-6%	-19	16%	-20%	-13%
C/C(=N\NC(=O)c1cc(C)oc1C)c1ccc(C)c([N+](=O)[O-])c1	nt	-15	?	-7%	?
Cc1cc(C)c2c(=O)n3c(nc2c1)C(CC(C)C)NC(=O)c1cccnc1-3 (centres undefined)	nt	-22	nt	nt	nt
CCn1cc(/C=N/N=C2\CCC3C4CCc5cc(O)ccc5C4CC[C@]23C)c(C)n1 (some centres undefined)	-4%	30	1.7µM*	-2%	nt
COc1ccc(NC(=O)Nc2nc3c(s2)CCCC3)cc1	-3%	89	13%	0%	97%
COc1ccccc1NS(=O)(=O)c1ccc(C)c(C(N)=O)c1	2%	-16	5.2µM*	5%	16%
O=c1[nH]c2ccc(NC(=S)NCc3ccccc3)cc2[nH]1	-4%	-30	-11%	8.9µM*	14%
O=C(O)COc1ccc(NC(=O)c2ccc3c(c2)C(=O)N(C2CCCCC2)C3=O)cc1	nt	-6	-17%	-12%	?
Cc1cccc(-n2nnnc2SCC(=O)Nc2ccc(N3CCN(C)CC3)cc2)c1	5%	-66*	-16%	5%	?
O=C(Nc1ccc([N+](=O)[O-])cc1)Nc1cnccn1	nt	-81*	?	-3%	?
CCOC(=O)CSc1ccc(C(=O)N2CCC3(CC2)OCCO3)cc1[N+](=O)[O-]	7%	-29	7.4µM*	12%	?
CCN(CC)CCNC1=CC(=O)OC12CCCCC2	6%	?	15µM*	5%	11%
O=C(CN1C(=O)N/C(=C\c2ccccc2OCc2ccc(C(=O)O)cc2)C1=O)Nc1ccc(F)cc1	-2%	95	5.2µM*	-1%	8%
